Source: PubChem BioAssay AID1733 (National Center for Advancing Translational Sciences (NCATS), 2009)
Records with an inconclusive call do not appear. Calls of active or inactive are those of the source. Calls come from the whole dose curve; as a rule, active = well fitted inhibition curve with a large enough effect; inconclusive = small, poorly fitted or top-dose-only effect; inactive = flat fitted curve, though single readings scatter.

Biological target: Luciferin 4-monooxygenase (Photinus pyralis) (UniProt P08659)
Sequence (P08659 whole entry, looked up, canonical isoform): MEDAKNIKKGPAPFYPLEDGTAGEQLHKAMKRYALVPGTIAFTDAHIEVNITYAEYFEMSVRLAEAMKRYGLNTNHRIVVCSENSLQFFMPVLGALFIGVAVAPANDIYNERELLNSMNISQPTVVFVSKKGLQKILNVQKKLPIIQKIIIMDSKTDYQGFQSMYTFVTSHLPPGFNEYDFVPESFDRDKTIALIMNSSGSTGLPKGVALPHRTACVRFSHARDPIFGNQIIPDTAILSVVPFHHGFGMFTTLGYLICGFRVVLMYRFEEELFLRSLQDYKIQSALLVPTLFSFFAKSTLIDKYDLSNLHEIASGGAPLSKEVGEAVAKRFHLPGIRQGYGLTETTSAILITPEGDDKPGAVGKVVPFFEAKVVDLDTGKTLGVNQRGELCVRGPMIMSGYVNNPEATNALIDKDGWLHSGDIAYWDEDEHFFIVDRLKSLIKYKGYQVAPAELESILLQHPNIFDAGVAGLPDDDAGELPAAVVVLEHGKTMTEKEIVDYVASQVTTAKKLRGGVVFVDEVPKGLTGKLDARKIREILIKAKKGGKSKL
Assay: Counterscreen Assay for Enhancers of SMN2 Splice Variant Expression: Interaction with Luciferase Reporter
Settings: purified firefly luciferase, luminescence, 5 min; series mostly up to 51 µM
Excerpt: NIH Chemical Genomics Center [NCGC] NIH Molecular Libraries Probe Production centers Network [MLPCN] MLPCN Grant: R03 MH084179-01 Assay Submitter (PI): Elliot Androphy NCGC Assay Overview: Spinal muscular atrophy (SMA) is caused by insufficient levels of the survival motor neuron protein SMN. The SMN locus on chromosome 5q13 contains two inverted copies of SMN called SMN1 and SMN2 which are 99% identical at the amino acid level. SMN1 is a fully functional protein and SMN2 skips exon 7 90% of the time. Skipping of exon 7 produces non-functional protein product. 10% of the SMN2 protein includes exon 7 and is fully functional. In the SMA disease state, mutations in the SMN1 locus are the cause of the disease state. Because only 10% of SMN2 is of the fully functional form, it is not sufficient to overcome the deficiency produced by the loss of the SMN1 product. A therapy that either increases the amount of SMN2 product made increases the inclusion of exon 7 has been proposed for the treatment of SMA. We have designed an assay to identify small molecules that can increase the amount of functional SMN2 product by appending a luciferase reporter gene after the native SMN2 gene, such that inclusion of exon 7 in the expressed product places the luciferase sequence in frame, thus generating functional luciferase enzyme. One potential source of false positives in the primary screening assay is stabilization of the reporter luciferase via direct binding. […]
NCGC Assay Protocol Summary: The primary screen utilizes a luciferase reporter gene assay, combining the promoter and splicing based cassettes in tandem with the major portion of the native SMN1 cDNA, and then transfected into HEK293 cells. […] Sequence, Parameter, Value, Description (1) Reagent, 2.5 uL, Enzyme in buffer (note A) (2) Compound, 23 nL, From stock solutions (3) Time, 5 minutes, Room temp (4) Reagent#2.5 ul, Luciferase detection reagent (note B) (5) Detector, 1 sec integrate, Luminescent read on Viewlux (note C) Sigma enzyme (1 mg) considered to be MW 61,000 diluted in 357 ul assay buffer to 50 uM stock. […]

Row | Structure (SMILES) | Potency | activity change, negative = inhibition
1 | O=C(C1CCN(c2nc3ccc(Br)cc3s2)CC1)N1CCC2(CC1)OCCO2 | 7.08 µM (active) | –
2 | C[C@@H]1O[C@@H](O[C@H]2C[C@@H](O)[C@]3(CO)[C@H]4[C@H](O)C[C@]5(C)[C@@H](C6COC(=O)C6)CC[C@]5(O)[C@@H]4CC[C@]3(O)C2)[C@H](O)[C@H](O)[C@H]1O (stereo partly drawn) | – | 13.4% [at 48.7 pM] (inactive)
3 | CC[C@]1(O)CC(O[C@@H]2CC(N(C)C)C(O)C(C)O2)c2c(cc3c(c2O)C(=O)c2c(O)cccc2C3=O)C1C(=O)OC (stereo partly drawn) | inactive | –
